aSyn yeast inh = rescues yeast growth from alpha-synuclein toxicity | Yeast expressing alpha-synuclein, growth rescue, BacTiter-Glo, 24 h | Potency, µM (top dose mostly 46.1 µM), for inactives: at the top dose growth rescue (activation), usual class: activators | 370,000 compounds, 0.14% hits; note: % of control where 0% means no effect; nearly all actives have a fitted effect of over 65% in size
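Readout is rescue of growth in alpha-synuclein-expressing yeast, so inhibitors of toxicity appear as activators. Growth after 24 hr at 30 deg C in galactose medium is quantified by luminescence.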
Abeta rescue = compounds reversing amyloid beta toxicity in yeast; yeast expressing A-beta42, growth rescue, OD600, 48 h; response scale: 0% DMSO, 100% iron-clioquinol control; Potency, µM (doses to about 46.1 µM), most hits filed as activators; 410,000 compounds, 0.063% hits; note: nearly all actives have a fitted effect of over 55% in size
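Yeast A-beta toxicity model in growth medium with pinned compounds, 48 h at 30 C; growth read as absorbance at 600 nm. Normalized to FeCl3/clioquinol equimolar mix (positive) and DMSO (negative).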
TDP-43 yeast inh = rescues yeast growth from TDP-43 toxicity; TDP-43 expressing yeast growth rescue, BacTiter-Glo, 24 h; Potency, µM (top dose mostly 46.1 µM), without a hit: at the highest dose growth rescue (activation), usual class: activators; AID 652104; 410,000 compounds, 1.8% hits; note: % of control where 0% means no effect; nearly all actives have a fitted effect of over 50% in size
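Yeast expressing TDP-43 (pregrown in raffinose, seeded at OD600=0.02 in galactose medium) exposed to compounds 24 hr at 30 deg C. Growth read by BacTiter-Glo luminescence; rescue of toxicity appears as increased signal.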
FUS yeast rescue = suppressors of FUS proteinopathy in yeast | S. cerevisiae FUS-expressing, growth rescue, OD600, 24 h | Potency, µM (series often up to 76.6 µM), usual class: activators | 390,000 compounds, 0.24% hits | AID 1347120;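 note: plate controls were DMSO vehicle for no effect and reference control for full effect; nearly all actives have a fitted effect of over 55% in size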
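Absorbance at 600 nm, taken 24hr after compound addition, measured rescue of FUS-yeast growth at 30C. Induction used 2% galactose with seeding at OD 0.005. Controls: CP55940 from 92uM final, DMSO only.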
Mito fusion act = blocks mitochondrial division or promotes mitochondrial fusion; S. cerevisiae fusion-defective mutant growth rescue, CellTiterGlo 48 h; Potency, µM (top dose mostly 46.1 µM), for inactives: at the top dose growth rescue (activation), most hits filed as activators; 320,000 compounds, 0.23% hits; AID 485298; note: % of control where 0% means no effect; nearly all actives have a fitted effect of over 45% in size
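Luminescent cell viability in 1536-well qHTS format served as the measure of rescued growth in ts fusion-mutant S. cerevisiae cultured on non-fermentable YPEG for 48 hours at 37C.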
ERG-DNA inh = ERG Ets/DNA interaction inhibition; P11308; fluorescence polarization, His-ERG Ets domain / labelled DNA; Potency, µM (series often up to 76.9 µM), without a hit: at the highest dose FP activity, negative = inhibition, hits mostly inhibitors; 370,000 compounds, 0.028% hits; AID 624246; active = well fitted inhibition curve with a large enough effect in the polarisation, with a control signal flat; inconclusive = small, poorly fitted or top-dose-only effect, or effect the other way, or a change in a side signal; inactive = no such curve, though single readings can be large or run the other way; the % refers to the polarisation;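 note: polarization taken with two DNA probes labelled with fluorescein and Texas red; % of control where 0% means no effect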
Target sequence (P11308 whole entry, looked up, the tested form may be a part): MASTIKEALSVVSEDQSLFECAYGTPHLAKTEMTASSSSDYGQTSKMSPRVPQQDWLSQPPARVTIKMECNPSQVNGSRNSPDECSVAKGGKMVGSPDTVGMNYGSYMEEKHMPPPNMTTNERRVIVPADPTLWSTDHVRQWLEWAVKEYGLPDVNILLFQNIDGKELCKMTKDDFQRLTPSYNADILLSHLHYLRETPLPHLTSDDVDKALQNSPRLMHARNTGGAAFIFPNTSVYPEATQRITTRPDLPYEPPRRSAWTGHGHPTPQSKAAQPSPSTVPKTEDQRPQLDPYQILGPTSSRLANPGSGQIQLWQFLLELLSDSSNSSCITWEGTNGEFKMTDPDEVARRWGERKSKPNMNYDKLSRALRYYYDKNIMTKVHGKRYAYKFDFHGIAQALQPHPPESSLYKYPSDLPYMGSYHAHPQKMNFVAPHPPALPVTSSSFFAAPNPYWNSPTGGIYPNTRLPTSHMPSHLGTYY
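His-tagged ERG Ets domain (1 uM in the protein solution; 300mM KCl, 50mM Tris-HCl, 1mM EDTA, 1mM DTT, pH 7.5) received compound, then a probe mix of 5 nM fluorescein-DNA and 100nM Texas-615-DNA. Fluorescence polarization was read for both dyes.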
Active calls of the source: *; i = inactive; ? = inconclusive; nt = no result given; ! = not active in a repeat. Sampled rows, rich in hits. Any-hit rate of the full collection: about 2.2%. Unless noted, calls come from the whole dose curve; as a rule, active = well fitted curve in the direction sought with a large enough effect; inconclusive = small, poorly fitted or top-dose-only effect, or another doubt; inactive = no such curve, though single readings can be large; an effect the other way counts as inactive or inconclusive. Potency is the fitted concentration of half-maximal effect.

SMILES	aSyn yeast inh	Abeta rescue	TDP-43 yeast inh	FUS yeast rescue	Mito fusion act	ERG-DNA inh
CC(C)(C)C(=O)Cn1c(=O)n(CCCCCC(=O)NCc2ccc3c(c2)OCO3)c(=O)c2sccc21	nt	i	7%	i	nt	-10%
Cc1cc(C)cc(-n2ccnc(NCc3ccc(F)cc3)c2=O)c1	nt	i	?	i	nt	6%
O=C(CN1CCCN(Cc2ccc(F)cc2)S1(=O)=O)NCc1ccccc1Cl	nt	i	?	i	nt	-6%
CC(=O)c1ccc(NC(=O)c2noc(C(C)C)c2[N+](=O)[O-])cc1	-13%	i	18µM*	i	0%	-2%
CCc1cccc(N=c2c([N+](=O)[O-])nn(-c3ccc(Cl)cc3)n2O)c1	4%	i	7.9µM*	i	18µM*	3%
COc1cc2nc(NCCC(C)C)n3nc(-c4ccccc4)nc3c2cc1OC	nt	i	6%	i	nt	0%
Cc1ccc(Cc2c(-c3ccc(Br)cc3)nc3ccc(Cl)cn23)cc1	0%	i	26%	i	nt	nt
N/C(=N\OC(=O)CC1CCCCC1)c1ccncc1	-1%	i	14%	i	-6%	5%
COc1ccc(S(=O)(=O)N2CCC(C(=O)Nc3cc(C(F)(F)F)ccc3Cl)CC2)cc1	nt	i	?	?	nt	2%
COc1ccc(-n2nc(C(=O)NCC(=O)NCC3COc4ccccc4O3)c3ccccc3c2=O)cc1OC (configuration not stated)	0%	i	-2%	18µM*	3%	-12%
O=[N+]([O-])c1nn(-c2ccc3c(c2)OCCO3)n(O)c1=NCCC1=CCCCC1	-1%	i	14µM*	i	-1%	-7%
CC(C)N(C(=O)[C@H]1C[C@H](CC(=O)NCc2ccco2)C(=O)N2CCc3c([nH]c4cc(-c5ccco5)ccc34)[C@]12C)C(C)C	?	i	13µM*	?	nt	17%
O=C(CSc1nc2ccccc2s1)Nc1ncccn1	2%	i	0%	i	-2%	-9%
Cc1cccc(NS(=O)(=O)c2ccc3c(c2)CCN3C(=O)C2CCC2)c1	nt	i	?	i	nt	-10%
Cc1ccc(Sc2ccc(CO)cc2[N+](=O)[O-])cc1	24%	i	14µM*	i	-15%	1%
Cc1cccc(N2CCN(C(=O)Cn3ncc4c3-c3ccccc3OC4)CC2)c1C	nt	i	18µM*	?	nt	5%
Cc1ccc(NC(=O)N2CC3CCCN3c3ccccc32)cc1C (configuration not stated)	nt	i	20µM*	i	nt	-1%
Cc1ccc(NC(=O)CN2C(=O)CCSc3ccccc32)c(C)c1	3%	i	16µM*	i	nt	0%
OC[C@H]1OC(Nc2ccc(N=Nc3ccccc3)cc2)[C@@H](O)[C@@H](O)[C@@H]1O (some centres not stated)	3%	i	?	i	4%	6%
O=C(NCCO)[C@H](Cc1ccccc1)NC1(C(=O)NCCN2CCOCC2)CCCCC1	nt	nt	nt	i	nt	nt
COc1ccc(CNC(=O)c2ccc(Sc3ccc(Cl)cc3)c(NC(C)=O)c2)c(OC)c1	nt	i	22µM*	i	nt	3%
Clc1ccc(OCCOc2ccc(Br)nc2Br)c(Cl)c1	nt	nt	nt	i	nt	nt
NC[C@@H]1O[C@H](c2ccccc2)Cc2c1ccc(O)c2O	4%	nt	nt	nt	16µM*	nt
Cn1c(=O)c(-c2ccccc2[N+](=O)[O-])c(Cl)c2ccccc21	10%	i	16µM*	i	-5%	-5%
CCCCCCSc1cc(-c2nc3cc(C)ccn3c2NCCCC)ccc1OC	-57%	i	-91%	28µM*!	-8%	-2%
SMILES	aSyn yeast inh	Abeta rescue	TDP-43 yeast inh	FUS yeast rescue	Mito fusion act	ERG-DNA inh
Cc1ccc(C)c(NS(=O)(=O)c2ccc(-c3coc(C)n3)cc2)c1	4%	i	13µM*	i	7%	3%
CCOc1ccc(NC(=O)c2c(NCc3cccnc3)sc3c2CCCC3)cc1	nt	i	26%	i	nt	0%
O=C(NCc1cccs1)C1CCN(S(=O)(=O)c2cccc3ccccc23)CC1	nt	nt	nt	i	nt	nt
COc1ccc(F)cc1S(=O)(=O)n1nnc2ccccc21	?	i	10µM*	?	0%	-3%
CCCOc1ccc(C(=O)NNC(=S)NC(C)=O)cc1	4µM*	?	11µM*	i	-26%	-2%
COC(=O)[C@]12CCCCC=C1N(CCc1ccc(OC)c(OC)c1)C(=O)[C@H](CC(=O)NCC13CC4CC(CC(C4)C1)C3)C2	-1%	i	-12%	8.9µM*	nt	nt
COc1ccc(-c2oc3c(c2C#CC2(O)CCCCC2)C(OC(C)=O)CCC3)cc1 (configuration not stated)	20%	i	20µM*	?	nt	nt
CCN(CC)c1nc(-c2ccccc2)ncc1S(=O)(=O)c1ccc(C)cc1	4%	i	24%	i	-3%	2%
O=C1CSC(c2ccccc2F)N1c1cc(Cl)ccc1O (configuration not stated)	15%	i	20%	i	2%	3%
O=C1c2ccccc2C(c2nnnn2Cc2ccccc2)N1CCOc1ccccc1 (configuration not stated)	25µM*	i	11µM*	i	nt	nt
Clc1ccc(CSc2nnc(-c3c[nH]c4ccccc34)o2)cc1	-1%	i	-18%	i	4%	nt
C[C@H]1[C@@H](N(C)C)CC[C@@]23CCCN2C(=O)CCC[C@@H]13	nt	nt	nt	i	nt	nt
O=C(O)c1cc2ccccc2c2c1C(=O)c1ccccc1-2	2.8µM*	?	-8%	i	nt	nt
CCc1nc2ccc(C(=O)Nc3cccc(OCC(=O)N(C)C)c3)cn2c1N(C)Cc1ccc(N(C)C)cc1	0%	i	19%	i	nt	nt
